CIT2-GFP yeast: alters CIT2-GFP fluorescence in TOR pathway yeast screen; GFP response vs DMSO, % at 10 µM; S. cerevisiae CIT2-GFP strain, flow cytometry, 3 h; 100 means same as DMSO wells; 320,000 tested, 0.065% active;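 active = GFP response relative to DMSO above a set limit, near the screen mean plus 3 SD, cut at about 150% in these data; inconclusive = Fewer than 70 cells measured for a yeast strain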;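 also: ratio of well median GFP fluorescence to mean of DMSO wells on the plate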
LAP4 TOR yeast: yeast TOR pathway LAP4-GFP modulation; S. cerevisiae LAP4-GFP multiplex, flow cytometry GFP, 3 h; median GFP as percent of DMSO wells; GFP response vs DMSO, % at 10 µM; 320,000 tested, 0.34% active;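 active = GFP response vs DMSO above a set limit, about the screen mean plus 3 SD, cut at about 150% in these data; inconclusive = under 70 cell events counted for the yeast strain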
AGP1 TOR yeast: alters AGP1-GFP fluorescence in TOR pathway yeast screen. AID 2066. GFP response vs DMSO, % at 10 µM. S. cerevisiae AGP1-GFP multiplex flow cytometry, 3 h; GFP as percent of DMSO wells. 320,000 tested, 0.02% active;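 active = GFP response relative to DMSO above a set limit, near screen average plus 3 SD, cut at about 150% in these data; inconclusive = fewer than 70 cells counted for the yeast strain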;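 also: median GFP channel fluorescence of the gated AGP1 strain per well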
RPL19A TOR yeast: yeast TOR pathway RPL19A-GFP modulation; S. cerevisiae RPL19A-GFP strain, flow cytometry, 3 h; stronger effect = lower value; percent response vs DMSO, % at 10 µM; 330,000 tested, 0.3% active;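 active = percent response vs DMSO below 50%; inconclusive = fewer than 70 events counted for the yeast strain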;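 also: median channel GFP fluorescence of the barcoded RPL19A-GFP strain; lower means less RPL19A-GFP as with rapamycin TOR inhibition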
MEP2 TOR yeast: alters MEP2-GFP fluorescence in TOR pathway yeast screen; S. cerevisiae MEP2-GFP strain, flow cytometry GFP, 3 h; 100% = DMSO control level; GFP response vs DMSO, % at 10 µM; 330,000 tested, 0.51% active; AID 2016;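 active = GFP response versus DMSO above a set limit, roughly screen mean plus 3 SD, cut at about 180% in these data; inconclusive = fewer than 70 cells counted for a yeast strain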;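 also: median GFP fluorescence of the barcode-gated MEP2-GFP cells per well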
LAP4-GFP pick2: yeast LAP4-GFP modulation, second cherry pick; shares compounds with LAP4 TOR yeast; S. cerevisiae LAP4-GFP strain, flow cytometry GFP, 3 h; GFP response vs DMSO, % at 10 µM; 590 tested, 20% active; AID 2621;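 active = GFP signal as percent of the solvent control above about 150%, meaning raised reporter expression, limit read from the data; inconclusive = fewer than 70 cells counted in the well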
MEP2 cherry2: second confirmation of modulators of TOR reporter MEP2-GFP in yeast; 590 tested, 10% active; AID 2622; S. cerevisiae MEP2-GFP strain, flow cytometry GFP, 3 h; shares compounds with LAP4 TOR yeast; GFP response vs DMSO, % at 10 µM;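 active = GFP signal above 150% of the solvent control wells, that is a rise of more than half; inconclusive = fewer than 70 yeast cells counted in the well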;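 also: median channel GFP fluorescence of all gated yeast cells per well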
RPL19A-GFP pick2: second confirmation of modulators of TOR reporter RPL19A-GFP in yeast | shares compounds with LAP4 TOR yeast | S. cerevisiae RPL19A-GFP strain, flow cytometry GFP, 3 h; stronger effect = lower value; 100% means same as DMSO wells | GFP response vs DMSO, % at 10 µM | 590 tested, 3% active;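 active = under 65% GFP response relative to DMSO; inconclusive = yeast strain with under 70 measured events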;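 also: median GFP channel fluorescence per well over the all cells gate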
CIT2 GFP CP2: second confirmation of modulators of TOR reporter CIT2-GFP in yeast. shares compounds with LAP4 TOR yeast. S. cerevisiae CIT2-GFP strain, flow cytometry GFP, 3 h; DMSO control wells read 100%. GFP response vs DMSO, % at 10 µM. 590 tested, 8% active;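 active = GFP response vs DMSO above about 150%, limit read from the data; inconclusive = fewer than 70 events counted for a yeast strain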;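 also: median green fluorescence per well over all gated yeast cells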
AGP1-GFP pick2: reconfirmed modulator of AGP1-GFP TOR reporter in yeast; percent response vs DMSO, % at 10 µM; shares compounds with LAP4 TOR yeast; 590 tested, under 10 active; AID 2643; S. cerevisiae AGP1-GFP strain, flow cytometry GFP, 3 h;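 active = over 150 percent of DMSO response; inconclusive = yeast strain measured with under 70 events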;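 also: median GFP channel fluorescence over all cells without mother daughter split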
s288c autofluor: counter-screen for compound autofluorescence in yeast s288c cells | fluorescence change (kMESF span) at 33 µM | shares compounds with LAP4 TOR yeast | 610 tested, under 10 active | AID 2757 | S. cerevisiae s288c, 520 nm autofluorescence, flow cytometry, 3 h; stronger effect = higher value; zero means same as solvent-only cells;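 active = fluorescence span over the dose series, or activity score, above about 33, limit read from the data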
Yeast autofl DR: TOR screen hit shows autofluorescence in yeast s288c. shares compounds with LAP4 TOR yeast. S. cerevisiae s288c parental, compound autofluorescence, flow cytometry, 3 h. fluorescence change (span) at 33 µM. 110 tested, under 10 active. AID 488829;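 active = fluorescence change span, or the activity score built from it, above 25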
TORC1 bypass gr: compounds blocking wildtype yeast growth but not TORC1 bypass cells | AID 504456 | shares compounds with LAP4 TOR yeast | 120 tested, under 10 active | growth rating (0-3) at 30 µM | S. cerevisiae BY4741 spot growth rating, 48-72 h; stronger effect = lower value;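 active = growth rating at most 1 for wild type yeast while the TORC1 bypass strain still grows fully, rated 3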
Of the large screens only hits and unclear results are named; the others gave an inactive call (follow-up assays come after a bar, where shown); [ ] = another dose, or the depositor's remark. This is a sample that favours compounds with a hit; in the whole collection about 0.92% have one here.

CSc1ccccc1NC(=O)COC(=O)c1ccc(-n2nc(C)cc2C)cc1	none
CCOc1ccc(C(=O)OC(C)CN2CCN(C)CC2)cc1 (stereo not given)	none
Cc1ccc(C2C(C#N)=C(N)Oc3cc(N)ccc32)cc1 (stereo not given)	none
CCOC(=O)c1c(NC(=O)c2cc(-c3ccc(O)cc3)on2)sc(C(C)=O)c1C	none
Cc1nnc(NC(=O)c2oc3ccccc3c2C)s1	none
CC1CCc2c(sc(NC(=O)c3cccs3)c2C(=O)O)C1 (stereo not given)	none
O=S(=O)(/N=C(\c1ccccc1)N1CCOCC1)c1ccc(Cl)cc1	none
O=C(O)CC(=O)Nc1cc(Cl)ccc1O	none | LAP4-GFP pick2 inactive | MEP2 cherry2 inactive | RPL19A-GFP pick2 inactive | CIT2 GFP CP2 inactive | AGP1-GFP pick2 inactive
CCCN(CC(=O)Nc1ccccc1C)C(=O)c1ccc(-c2ccc([N+](=O)[O-])cc2)o1	LAP4 TOR yeast 196.0, MEP2 TOR yeast 609.2 | LAP4-GFP pick2 inactive | MEP2 cherry2 inactive | RPL19A-GFP pick2 inactive | CIT2 GFP CP2 inactive | AGP1-GFP pick2 inactive
O=C(Nc1nc(-c2ccccn2)cs1)c1cc2ccccc2o1	LAP4 TOR yeast 155 | s288c autofluor inactive | Yeast autofl DR inactive | TORC1 bypass gr inactive
[O-][n+]1cccc2c(Br)cc(Br)c(O)c21	LAP4 TOR yeast 163 | s288c autofluor inactive
O=C(C#Cc1ccccc1)c1cccc([N+](=O)[O-])c1	LAP4 TOR yeast 202 | s288c autofluor inactive
C[C@H](NC(=O)[C@H](Cc1ccccc1)NC(=O)c1cc2cc(Cl)ccc2n1C)C(=O)O	none
Cc1ccc2[nH]cc(/C=C/c3cc[n+](C)cc3)c2c1	LAP4 TOR yeast 151, MEP2 TOR yeast 217 | s288c autofluor inactive
Cc1cccc(C)c1NC(=O)CNC(=O)CCCN1C(=O)c2cccc3cccc(c23)C1=O	CIT2-GFP yeast 414, LAP4 TOR yeast 375, AGP1 TOR yeast 182, MEP2 TOR yeast 449 | LAP4-GFP pick2 inactive | MEP2 cherry2 inactive | RPL19A-GFP pick2 inactive | CIT2 GFP CP2 inactive | AGP1-GFP pick2 inactive
Cc1ccc(Cn2c(=N)c(C(=O)NCc3ccco3)cc3c(=O)n4ccccc4nc32)cc1	none
CC[n+]1ccc(/C=C/c2c[nH]c3ccccc23)cc1	none
COc1ccc(NC(=O)Cc2ccccc2)cn1	none
NC(=O)C1CCN(c2cc(N3CCOCC3)ccc2[N+](=O)[O-])CC1	none
CC(C)(C)c1ccc(-c2cnco2)cc1	AGP1 TOR yeast inconclusive, MEP2 TOR yeast inconclusive | LAP4-GFP pick2 inactive | MEP2 cherry2 inactive | RPL19A-GFP pick2 inactive | CIT2 GFP CP2 inactive | AGP1-GFP pick2 inactive
CCN1/C(=C\C(=S)Nc2ccccc2)Sc2ccccc21	none
CCn1c(CSc2n[nH]c(N)n2)nc2cc(C(=O)O)ccc21	MEP2 TOR yeast 178 | LAP4-GFP pick2 inactive | MEP2 cherry2 inactive | RPL19A-GFP pick2 inactive | CIT2 GFP CP2 inactive | AGP1-GFP pick2 inactive
COc1ccc(C(C)=O)cc1COC(=O)c1cnc(Cl)c(Cl)c1	none | LAP4-GFP pick2 inactive | MEP2 cherry2 inactive | RPL19A-GFP pick2 inactive | CIT2 GFP CP2 inactive | AGP1-GFP pick2 inactive
COc1ccc(N=Cc2nc(-c3ccccc3)oc2OC(=O)c2ccccc2)cc1	none | s288c autofluor inactive
COc1ccc(C(=O)/C=C2/C(=O)Nc3ccccc32)c(OC)c1	none | s288c autofluor inactive
O=C(Nc1cccc(OCC(=O)N2CCOCC2)c1)c1cccc([N+](=O)[O-])c1	none
CCN1/C(=C/C=C/c2sc3ccccc3[n+]2CC)Sc2ccccc21	LAP4 TOR yeast 160 | LAP4-GFP pick2 200 | MEP2 cherry2 inactive | RPL19A-GFP pick2 inactive | CIT2 GFP CP2 inactive | AGP1-GFP pick2 inactive | s288c autofluor inactive
Cc1ccc(-c2csc(N)n2)s1	none
CCO[C@H]1OC(C(=O)NC2CC2)=C[C@@H](c2ccc(Br)cc2)[C@@H]1CCCO	none
COc1cccc(NC(=O)CN(C)C(=O)c2oc3c(ccc4ccccc43)c2C)c1	none
CCc1cccc(NC(=O)c2ccc3c(=O)n4c(nc3c2)CCCCC4)c1	none
Cc1ccc(NC(=O)c2nc(S(=O)(=O)Cc3ccccc3)ncc2Cl)cc1	LAP4 TOR yeast 152 | s288c autofluor inactive
CC1C(=O)N2CCCc3cc(NC(=O)C(=O)NCCCc4ccccc4)cc1c32 (stereo not given)	none
COC(=O)c1ccc(/C=C(\C#N)c2nc3ccccc3s2)cc1	none
COC(=O)c1cc(C(=O)c2cc(Cl)ccc2O)coc1=N	none
Oc1c(Br)cc(Br)cc1C=Nc1ccc2c(c1)OCO2	LAP4 TOR yeast 152 | s288c autofluor inactive
O=C(O)c1ccc2c(c1)C(=O)/C(=C/c1ccccc1)C2=O	none | LAP4-GFP pick2 inactive | MEP2 cherry2 inactive | RPL19A-GFP pick2 inactive | CIT2 GFP CP2 inactive | AGP1-GFP pick2 inactive | s288c autofluor inactive
O=C(Nc1ccc(Cl)cc1Cl)c1ccc2c(c1)OCCO2	none
Nc1nc(Nc2ccccc2)nc(Nc2cccc(F)c2)c1[N+](=O)[O-]	none (no result: CIT2-GFP yeast, LAP4 TOR yeast, AGP1 TOR yeast, RPL19A TOR yeast, MEP2 TOR yeast) | Yeast autofl DR inactive | TORC1 bypass gr inactive
COc1ccc(C(C)=O)cc1COC(=O)c1ccc2c(c1)OCO2	none

High-throughput results (PubChem BioAssay)
